Laboratory results: ChEMBL document CHEMBL3988442, “University of Dundee, Small-Polar-MMV Screening Library” (2021)

Biological target: AMP-activated protein kinase, AMPK (Homo sapiens) (UniProt P54646+O43741+P54619+Q9UGJ0+Q9Y478+Q13131+Q9UGI9)
Experiment: AMP-dependent Kinase enzyme assay. An in vitro enzyme assay that detects ADP turnover that is directly proportional to AMPK activity. This uses naive AMPK that is activated during the assay with MK-8722
Format: functional
Parameters: scale not given: direction of the effect not stated beside the values
Conditions: 30 µM

Compound	Percent Effect
Cc1ccc(-c2cc(C(=O)N(C)Cc3noc4c3CCCC4)[nH]n2)o1	4.24%
CS(=O)(=O)CC1(CNc2cc(C#N)c3cc(Cl)ccc3n2)CC1	-0.595%
CN(CCNC(=O)Nc1cnn(C)c1)Cc1ccc(F)cc1	0.603%
CN(C)c1ncccc1CNC(=O)NCC(c1cccs1)N(C)C (stereo not given)	-9.48%
COc1ccccc1OC(C)CNC(=O)c1cnc[nH]1 (stereo not given)	0.827%
c1c[nH]c(-c2cn(CCSc3cnn[nH]3)nn2)n1	-8.05%
Cc1ccc2occ(CN3CCN(c4ncccn4)CC3)c(=O)c2c1	-1.29%
COCC(NC(=O)c1cc(NC(C)=O)ccc1Cl)c1ccccn1 (stereo not given)	1.62%
CCN(CC)CCCNC(=O)Nc1c(C)cccc1C(C)C	4.58%
COc1ccc(CCC(=O)N2CCN(c3nc(C)ns3)CC2)cc1	-3.26%
Cc1nc(CN(C)c2nccc(C(F)(F)F)n2)cs1	5.48%
COc1ccccc1CCN(C)C(C)c1nc(-c2cccnc2)no1 (stereo not given)	1.66%
CCSCC(C)NCc1ccccc1-n1ccnc1 (stereo not given)	7.25%
Cc1cc(N2CCN(Cc3ccsc3)C(CCO)C2)nc(N)n1 (stereo not given)	0.121%
O=C(c1cnnn1-c1ccccc1)N1CCCC(c2ccn[nH]2)C1 (stereo not given)	-5.43%
N#Cc1ccc(SCCC(=O)NC(N)=O)cc1	-6.73%
O=C(CN1CC(c2nc(-c3ccco3)no2)C1)NCc1ccc(F)cc1	1.74%
CC(C(=O)NC1(C#N)CCCCC1)N1CCc2c(ncn2C)C1 (stereo not given)	-9.22%
CCOc1cc(Cl)ccc1CNC(=O)c1ccc(=O)n(C)c1	10.5%
CCC[C@@H]1CN(Cc2ccc(C(F)(F)F)nc2)C[C@H]1NS(C)(=O)=O	4.44%

Compound	Percent Effect
CC(=O)N[C@H]1CCO[C@@H](c2cccc(NC(=O)c3cccc(F)c3)c2)C1	6.73%
CCc1cc(=O)n(CCNC(=O)Nc2ccc(OC(F)(F)F)cc2)cn1	-3.24%
Cc1noc(CNc2cc3c(cc2Cl)NC(=O)CO3)n1	1.17%
Cc1ccc(C)n1-c1ccsc1C(=O)NCC(=O)N1CCCC1	2.6%
Cc1cc(C)c2[nH]c(C(=O)NCCN3CCCC3=O)c(C)c2c1	13.3%
NC(=O)CNC(=O)c1cc(Cn2cnc3ccccc32)[nH]n1	-3.37%
CCc1nc(CCNc2ncccc2C#N)sc1C	-3.24%
CNC(=O)NC(=O)CN1CCc2c(Br)ccc(F)c2C1	5.32%
Fc1ccc(C2(CNCCc3cccs3)CCOC2)cc1 (stereo not given)	-3.1%
Cc1n[nH]c(C)c1NC(=O)NCc1cc[nH]n1	-7.26%
Cc1nc(CN(C)S(=O)(=O)c2ccccc2Br)no1	6.12%
Cc1nc(N)c2ccc(C3CCCN3)nc2n1 (stereo not given)	10.9%
Cc1cccc(C)c1Nc1noc2c1CN(C(=O)c1ccnn1C)CC2	9.88%
Cc1cc(NCCNc2cccnc2)nc(N)n1	-11.6%
Cc1nc(CNC(=O)c2cc(COc3ccccc3F)[nH]n2)n[nH]1	5.27%
COCc1ccccc1NC(=O)c1ccoc1	-4.58%
CC(C(=O)NC1(C#N)CCCCC1)N1CCc2c(ncn2C2CC2)C1 (stereo not given)	-1.93%
CCc1c(C)nn(CCN2CC3(CCOC3)CCC2=O)c1C (stereo not given)	-3.55%
CCN(Cc1ccoc1)C(=O)Nc1ccccc1CN(C)C(C)=O	2.94%
O=C(CCn1cccn1)NCCOc1ncc(Cl)cc1Cl	2.54%
